Results filed as inconclusive are left out. The source made the active and inactive calls. The call rests on the fitted dose curve; in most records, active means well fitted curve in the direction sought with a large enough effect; inconclusive means small, poorly fitted or top-dose-only effect, or another doubt; inactive means no such curve, though single readings can be large or run the other way.
On the % scale 0 is the no-effect control and ±100 the full control effect; potency means the concentration at half of the fitted maximal effect.

Sequence of Metallo-beta-lactamase type 2 (Klebsiella pneumoniae) (C7C422 whole entry, looked up): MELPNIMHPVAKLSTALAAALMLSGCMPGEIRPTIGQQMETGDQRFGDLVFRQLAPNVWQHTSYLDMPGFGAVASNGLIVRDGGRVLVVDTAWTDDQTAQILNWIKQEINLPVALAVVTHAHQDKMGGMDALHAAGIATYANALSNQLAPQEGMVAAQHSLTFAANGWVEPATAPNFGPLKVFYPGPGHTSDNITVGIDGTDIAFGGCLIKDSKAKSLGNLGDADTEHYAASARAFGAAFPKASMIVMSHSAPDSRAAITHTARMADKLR

The test has as its target Metallo-beta-lactamase type 2 (Klebsiella pneumoniae) (UniProt C7C422). Briefly: qHTS to identify inhibitors of the New Delhi Metallo-beta-lactamase (NDM): assay validation screen against the NCATS LOPAC Collection (AID 1794843).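 On activity change, negative = inhibition: nitrocefin turnover by NDM-1 measured as 485 nm absorbance at plateau.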 The conditions noted are these: NDM-1 enzyme, nitrocefin hydrolysis, absorbance 485 nm; series mostly up to 38.4 µM; activity change, negative = inhibition: at the top concentration. The procedure, abridged:
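Nitrocefin hydrolysis (50 uM substrate stock) by NDM-1, 2 nM final, was followed by 485 nm absorbance after compound preincubation; buffer was 50 mM HEPES pH 7.0, 1 uM ZnSO4, 0.01% Tween20.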
`CNC(=O)[C@H]1O[C@@H](n2cnc3c(NCc4ccc(N)cc4)ncnc32)[C@H](O)[C@@H]1O`: the “activity change, negative = inhibition” value is 3.76% (inactive).
With `COc1cc2c(CCNC(C)=O)c[nH]c2cc1Cl`, the “activity change, negative = inhibition” value was 5.01% (inactive).
`CN(C)CCC(c1ccc(Cl)cc1)c1ccccn1` (stereo unspecified): the “activity change, negative = inhibition” value was -0.0151% (inactive).
Consider `Nc1nc(Cl)nc2c1ncn2[C@@H]1O[C@H](COP(=O)(O)OP(=O)(O)OP(=O)(O)O)[C@@H](O)[C@H]1O`, for which the “activity change, negative = inhibition” value was -19.9% (inactive).
Consider `O=P(O)(O)C(Cl)(Cl)P(=O)(O)O`, for which the “activity change, negative = inhibition” value was -11.8% (inactive).
Consider `O=c1[nH]c2cc([N+](=O)[O-])c([N+](=O)[O-])cc2[nH]c1=O`, for which the “activity change, negative = inhibition” value is 8.09% (inactive).
On to `COc1cccc(C(=O)NCCN2CCN(c3ccc(Cl)cc3)CC2)c1`, for which the “activity change, negative = inhibition” value is -0.246% (inactive).
`Nc1nc(Cl)nc2c1ncn2[C@@H]1O[C@H](CO)[C@@H](O)[C@H]1O`: the “activity change, negative = inhibition” value is -7.12% (inactive).
On to `COc1ccc(C(=O)/C(Cc2cc(OC)c(OC)c(OC)c2)=C(\C(=O)O)c2ccc3c(c2)OCO3)cc1`, for which the “activity change, negative = inhibition” value was -7.18% (inactive).
Still for that read-out and setting: next, `CCCN(CC1CC1)c1nc(C)nc(Nc2c(Cl)cc(Cl)cc2Cl)c1Cl`: 6.03% (inactive).
Consider `OC[C@H]1O[C@@H](n2cnc3c(NC4CCCCC4)ncnc32)[C@H](O)[C@@H]1O`, for which the “activity change, negative = inhibition” value is 10.7% (inactive).
Consider `Cn1c(=O)c(-c2c(Cl)cccc2Cl)cc2cnc(Nc3ccc(N4CCOCC4)cc3)nc21`, for which the “activity change, negative = inhibition” value is -8.4% (inactive).
Regarding `OCC1O[C@H](O)C(Cl)C(O)C1O` (stereo partly specified), the “activity change, negative = inhibition” value is 0.16% (inactive).
For `CCN1/C(=C/C(C)=O)Sc2ccc(OC)cc21`, the “activity change, negative = inhibition” value is 8.63% (inactive).
On to `CO/N=C(\C(=O)N[C@@H]1C(=O)N2C(C(=O)O)=C(COC(C)=O)CS[C@H]12)c1csc(N)n1`, for which the “activity change, negative = inhibition” value is -2.07% (inactive).
For the compound `CN1[C@@H](CC(=O)c2ccccc2)CCC[C@H]1C[C@H](O)c1ccccc1`, the “activity change, negative = inhibition” value was 2.82% (inactive).
With `NS(=O)(=O)c1ccc(-n2nc(C(F)(F)F)cc2-c2ccc(Cl)cc2)cc1`, the “activity change, negative = inhibition” value was -7.67% (inactive).
Turning to `O=C1NC(=O)c2c1c(-c1ccccc1)cc1[nH]c3ccc(O)cc3c21`, the “activity change, negative = inhibition” value was 4.56% (inactive).
Consider `Clc1ccc(N2CCN(Cc3c[nH]c4ncccc34)CC2)cc1`, for which the “activity change, negative = inhibition” value was -1.85% (inactive).
The same measure, in the same setting: as for `CN1CCc2ccccc2Cc2[nH]c3ccccc3c2CC1`, the figure is 0.888% (inactive); as for `O=C(CCCCCN1CCN(c2ccccc2-c2ccccc2)CC1)NC1CCCc2ccccc21` (stereo unspecified), 2.69% (inactive).
Consider `C#C[C@]1(O)CC[C@H]2[C@@H]3CCC4=Cc5oncc5CC4(C)[C@H]3CCC21C` (stereo partly specified), for which the “activity change, negative = inhibition” value is -0.462% (inactive).
As for `Nc1ccn([C@H]2O[C@H](CO)[C@@H](O)C2(F)F)c(=O)n1`, the “activity change, negative = inhibition” value was -6.2% (inactive).
In the case of `CC1(C)CCC=[N+]1[O-]`, the “activity change, negative = inhibition” value was -8.51% (inactive).
As to `CCOC(=O)C1=C(C)NC(C)=C(C(=O)OCC)C1c1c(F)c(F)c(F)c(F)c1F`, the “activity change, negative = inhibition” value was -0.297% (inactive).
Regarding `CC1CN(S(=O)(=O)c2cccc3cnccc23)CCN1` (stereo unspecified), the “activity change, negative = inhibition” value was -8.36% (inactive).
As to `O=C(c1ccc(Cl)cc1)N1CCN(c2ccc([N+](=O)[O-])c3ncccc23)CC1`, the “activity change, negative = inhibition” value is -0.204% (inactive).
Same read-out and setting: as for `CCN(CC)c1ncnc2c1ncn2[C@@H]1O[C@H](COP(=O)(O)OP(=O)(O)C(Br)(Br)P(=O)(O)O)[C@@H](O)[C@H]1O`, the figure is -19.1% (inactive).
With `S=C(S)OC1CC2CC1C1CCCC21` (stereo unspecified), the “activity change, negative = inhibition” value was -0.91% (inactive).
For `O=C(Nc1ccccc1)c1cc([N+](=O)[O-])ccc1Cl`, the “activity change, negative = inhibition” value is -0.646% (inactive).
`NC(=O)C(=O)O`: the “activity change, negative = inhibition” value was 1.91% (inactive).
On to `NC[C@@H]1O[C@H](C23CC4CC(CC(C4)C2)C3)Cc2c1ccc(O)c2O`, for which the “activity change, negative = inhibition” value is 1.02% (inactive).
`c1cnc2c(c1)ccc1cccnc12`: the Potency was 20 µM (active).
Turning to `CC(=O)N[C@H](C(=O)O)C(C)(C)SN=O`, the “activity change, negative = inhibition” value was -5.16% (inactive).
For the compound `CC(C)c1cccc(C(C)C)c1N1C(=O)c2ccc(O)cc2C1=O`, the “activity change, negative = inhibition” value is 0.838% (inactive).
As for `N[C@H](CCCP(=O)(O)O)C(=O)O`, the “activity change, negative = inhibition” value was 8.46% (inactive).

For the origin of these results see PubChem BioAssay (NCATS).
